ROMK mod: human ROMK K+ channel modulation, primary screen. 2% of 130,000 active. P48048. Tet-inducible ROMK, thallium flux fluorescence; actives lie on both sides. B-score at 10 µM;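 active = signal ratio slope over the read window, or its plate-corrected B-score, at least 3 SD from the plate mean, either direction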;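 note: B-score of the F/F0 ratio slope over 7 to 12 s after thallium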
Target sequence (P48048 whole entry, looked up): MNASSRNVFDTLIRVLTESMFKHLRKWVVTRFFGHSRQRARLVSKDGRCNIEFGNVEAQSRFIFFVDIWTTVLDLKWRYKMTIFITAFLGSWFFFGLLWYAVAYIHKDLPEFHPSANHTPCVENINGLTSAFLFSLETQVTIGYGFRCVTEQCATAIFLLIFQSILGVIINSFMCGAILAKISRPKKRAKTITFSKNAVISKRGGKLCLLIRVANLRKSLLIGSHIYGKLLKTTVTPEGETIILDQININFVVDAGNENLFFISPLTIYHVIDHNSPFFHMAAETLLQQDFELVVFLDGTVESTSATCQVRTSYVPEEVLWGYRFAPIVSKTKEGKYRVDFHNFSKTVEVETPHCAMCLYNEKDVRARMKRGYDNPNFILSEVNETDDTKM
L major viab: inhibitors of Leishmania major promastigote growth; Leishmania major promastigotes, resazurin fluorescence viability; AID 1063; inhibition, % at 10 µM; 9% of 200,000 active; in the data active = inhibition above about 50%;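 note: promastigotes grown with compound for 44 hours at 28 °C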
WT yeast gro inh: growth inhibition of WT yeast, mitochondrial fusion screen; mitochondrial fusion phenotypic screen, WT strain; inhibition, % at 10 µM; 2.1% of 190,000 active; in the data active = inhibition above about 58%; tested in S. cerevisiae
m-calpain inh: inhibitors of pig calpain II. purified calpain II, fluorogenic peptide substrate, 30 min. inhibition, % at 16 µM. 0.37% of 220,000 active. AID 1236;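 active = inhibition above about 50%, limit read from the data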
Cl transport mod: modulators of human KCC2 chloride dependent transport | B-score of Tl+ flux slope (higher = more flux/activation; lower = inhibition) at 10 µM | AID 1456 | 2.2% of 190,000 active | Q9H2X9 | KCC2 cells, thallium flux FluoZin-2 fluorescence;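 active = thallium flux slope and its plate-corrected score both differing from the plate sample mean at a set confidence after two filtering rounds, in either direction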;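 note: slope of fluorescence scaled to starting intensity during 10 to 20 s after thallium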
* marks the source's active call; other numbers are inactive results; i = inactive; . = not tested or not shown; ! = not confirmed by another sample. Shown are actives, neighbours in structure and some others; about 12% of the full set was active somewhere.

SMILES	ROMK mod	L major viab	WT yeast gro inh	m-calpain inh	Cl transport mod
O=C(/C=C/c1cccs1)N1CCOCC1	1.1	-5.8	-25.0	55.5*	-0.0285
S=C(NCc1cccc(Cl)c1)NC1CCCCC1	0.691	22.5	65.8*	-2.6	-0.997
O=C(CN(Cc1ccccc1)S(=O)(=O)c1ccccc1)N/N=C/c1ccc2c(c1)OCO2	0.581	63.3*	-0.8	12.9	-0.999
CCOc1cc(C)c(C(C)C)cc1S(=O)(=O)n1cnc(C)c1	0.396	25.8	16.2	14.9	-0.0178
O=C(CN(Cc1ccc(Cl)c(Cl)c1)S(=O)(=O)c1ccccc1)N/N=C\c1ccc2c(c1)OCO2	0.572	88.0*	53.0	17.3	-0.401
COc1ccc2ccc3c(c2c1)N=CC1(O3)N(C)c2ccccc2C1(C)C (stereo not drawn)	0.686	23.8	78.2*	2.7	-0.75
Cc1cc(C)c(C)c(S(=O)(=O)N2CCN(c3ccc(O)cc3)CC2)c1C	0.673	55.0*	13.4	-3.8	-0.00776
O=S(=O)(c1ccccc1)c1nc(-c2ccco2)oc1NCCN1CCOCC1	-0.2	13.3	5.8	2.3	1.03
Nc1c(S(=O)(=O)c2cccs2)c2nc3ccccc3nc2n1CCc1ccccc1	.	76.5*	-12.8	i	0.974
c1ccc(-c2ccc(C(c3ccccc3)n3ccnc3)cc2)cc1 (stereo not drawn)	.	97.8*	73.4*!	52.9*	-1.21
COc1ccc(N2CCN(C(CNC(=O)C(=O)NCC3CCCO3)c3ccco3)CC2)cc1 (stereo not drawn)	0.369	-3.8	10.5	3.9	0.353
CC(=O)Nc1c(I)c(NC(C)=O)c(I)c(C(=O)O)c1I	.	1.5	0.0	4.5	10.3*!
COc1ccc(NC(=O)Cn2c(=O)sc3ccccc32)cc1	0.943	28.6	-3.4	5.5	1.71
Cc1cc(C)n(-c2nc(NCCC(C)C)c3c4c(sc3n2)COC(C)(C)C4)n1	.	70.9*	80.3*	-16.1	-1.85
COC(=O)c1ccc(NC(=O)Nc2ccc(F)cc2)cc1	-1.35	-7.8	23.8	28.9	-2.77
CC(C)CC(NC(N)=O)C(=O)OCC(=O)Nc1ccc(OC(F)F)cc1 (stereo not drawn)	-0.489	-5.6	-6.4	-31.0	-0.198
CC(C)C(=O)NNc1ccccc1	-0.541	0.4	5.6	4.6	.
CS(=O)(=O)N(Cc1cc2ccccc2[nH]c1=O)C1CCCCC1	.	-1.3	93.9*	-0.6	0.0854
COc1cccc(NC(C)(C)c2nnnn2-c2c(C)cccc2C)c1	.	.	.	24.4	-1.11
COc1cc(C(c2nnnn2C(C)(C)C)N2CCN(C)CC2)cc(OC)c1OC (stereo not drawn)	.	0.3	-11.8	8.9	-0.466
CC(C)[C@H](NS(=O)(=O)c1ccc2c(c1)OCCO2)C(=O)OCC(=O)Nc1ccccc1Cl	-1.87	66.2*	-11.9	12.4	-0.88
CC1=CC(C)(C)Nc2ccc(OC(=O)c3cccnc3)cc21	0.434	100.6*	-1.5	i	-0.606
CC(C)(C)c1nc(SCC(=O)NCc2ccco2)c2ccccc2n1	.	-1.4	-35.8	-20.2	1.15
Cc1ccc(Cn2ccc(NC(=O)c3cc(-c4cccc(Cl)c4)on3)n2)cc1	.	76.5*	0.7	21.1	0.151
O=S(=O)(Nc1ccc(N2CCOCC2)cc1)c1ccc2ccccc2c1	-0.0725	-3.1	1.4	0.9	0.583
SMILES	ROMK mod	L major viab	WT yeast gro inh	m-calpain inh	Cl transport mod
COc1ccc(NC(=O)c2cccs2)cc1OC	-0.39	-1.2	15.2	7.8	.
COc1cc(Nc2c3c(nc4ccccc24)CCCC3)cc(OC)c1OC	-0.158	66.4*	-3.7	4.0	-0.488
O=c1[nH]c(CN2CCCCC2)nc2c1C1(CCCCC1)Cc1ccccc1-2	0.822	2.7	7.9	-38.8	-0.768
O=C(C1CCN(Cc2ccc(F)cc2)CC1)N1CCN(C/C=C/c2ccccc2)CC1	-0.489	72.9*	-2.2	8.0	-0.627
Cc1ccc(N(C(=O)CCl)C(C(=O)NC2CCCCC2)c2cccnc2)cc1C (stereo not drawn)	-3.49	100.4*	-13.0	102.1*	0.223
CCOC(=O)C1(Cc2cccc(OC)c2)CCN(Cc2cccc(OC)c2OC)CC1	-1.8	23.7	9.8	6.3	-1.04
O=[N+]([O-])c1ccc2ccn(C3OCC(O)C(O)C3O)c2c1 (stereo not drawn)	-0.57	-3.5	0.7	8.8	.
COc1ccc(S(=O)(=O)NN(C)c2ncc(C(F)(F)F)cc2Cl)cc1	.	3.3	1.7	-15.0	-0.3
COc1cccc(CNCCO)c1OCc1ccccc1	0.07	-4.6	-14.2	-27.9	0.487

Screening results: PubChem BioAssay, several laboratories
